GBA activity up: enhancers of human beta-glucosidase activity in Gaucher fibroblasts. L444P Gaucher fibroblasts, 4-MU-glucoside fluorescence, 3 days. activation, % at 10 µM. 30,000 tested, 0.44% active. AID 784; in the data active = activation above about 65%
Target sequence (P04062 whole entry L483P): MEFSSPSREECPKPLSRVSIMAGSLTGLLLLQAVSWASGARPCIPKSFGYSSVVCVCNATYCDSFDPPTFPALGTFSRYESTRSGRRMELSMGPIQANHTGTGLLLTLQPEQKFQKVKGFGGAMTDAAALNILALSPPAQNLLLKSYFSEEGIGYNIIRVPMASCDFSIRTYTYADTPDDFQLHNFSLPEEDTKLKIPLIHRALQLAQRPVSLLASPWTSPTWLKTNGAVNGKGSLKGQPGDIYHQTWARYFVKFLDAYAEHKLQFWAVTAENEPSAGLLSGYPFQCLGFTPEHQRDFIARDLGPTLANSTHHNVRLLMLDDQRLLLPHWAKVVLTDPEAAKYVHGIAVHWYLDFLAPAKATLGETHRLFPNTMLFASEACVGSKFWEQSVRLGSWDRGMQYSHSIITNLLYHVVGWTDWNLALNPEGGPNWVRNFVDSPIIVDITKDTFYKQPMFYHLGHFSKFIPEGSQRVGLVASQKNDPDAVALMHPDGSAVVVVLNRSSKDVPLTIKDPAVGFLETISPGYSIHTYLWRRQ
Hits are given with their value; 0 = inactive. This is one part of a sample in which hits are shown more often than they occur.

SMILES	GBA activity up
CC(C)(C)N1C(=O)c2ccc(C(=O)O)cc2C1=O	0
O=C(O)CN1C(=O)C2(OCCCO2)c2ccccc21	0
Cc1cc2ccccc2c(=O)n1CC(=O)NCC(=O)N1CCN(c2ccccc2)CC1	75
O=S(=O)(NC1CC1)c1cccc(S(=O)(=O)N2CCCC2)c1	0
CC(C)(C)NC(=O)CSc1nnc(-c2ccco2)n1Cc1ccco1	78
COc1ccc(CC(C(=O)Nc2cccc(F)c2)c2nn[nH]n2)c(OC)c1 (configuration not stated)	0
C=C(C)c1cccc(C(C)(C)NC(=O)NCCCn2ccnc2)c1	0
O=C(NCCCn1ccnc1)Nc1ccc(Cl)c(Cl)c1	0
CC(O)C(=O)NCCOCCOCCNC(=O)C(C)O (configuration not stated)	0
O=C1CSc2ccccc2N1Cc1ccc(F)cc1	0
O=C(CCCNS(=O)(=O)c1cccc2nsnc12)NCc1ccccc1	0
O=C1c2ccccc2C(=O)N1CCCc1nc(-c2ccccn2)no1	0
COc1ccccc1C1CC(c2ccc(C)cc2)Nc2ncnn21 (configuration not stated)	0
O=C(O)c1ccc2c(c1)CC(c1ccccc1)OC2=O (configuration not stated)	0
Cc1cccc(CN2CCN(CC(=O)O)C2=O)c1	0
FC(F)(F)c1ccc(N2CCOCC2)c(Nc2nc3ccccc3n3cnnc23)c1	75
Cc1ccc(C)c(/C(O)=C2\C(=O)C(=O)N(CCCn3ccnc3)C2c2ccncc2)c1 (configuration not stated)	84
O=C1CCC(=O)N1CCCCCc1nc(-c2ccccc2)no1	0
CCN(CC)S(=O)(=O)c1csc(C(=O)NCc2ccccc2)c1	0
COc1cccc(-n2c(SCC(=O)OC(C)C)nnc2-c2cccnc2)c1	0
CCOC(=O)c1nnn(-c2nonc2N)c1CSc1ccccn1	0
Nc1nc(N2CCN(C/C=C/c3ccccc3)CC2)nc2ccccc12	0
Cc1cccc(C)c1-n1nnnc1S(=O)(=O)Cc1ccccc1Cl	0
CCOc1cc(C2NC(=O)NC(O)(C(F)(F)F)C2C(=O)c2ccc(OC)cc2)ccc1O (configuration not stated)	0
CCOC(=O)C1=C(C)OC(N)=C(C#N)C1c1c(C)nn(-c2ccccc2)c1Cl (configuration not stated)	0
SMILES	GBA activity up
COc1ccccc1NC(=O)C1=C(C)Nc2ncnn2C1c1ccccc1C (configuration not stated)	0
CC1CCc2sc3c(c2C1)c1ncnn1c(=O)n3CC(=O)c1ccc(Br)cc1 (configuration not stated)	0
CCN=C1SC(CC(=O)Nc2ccccc2)C(=O)N1CC (configuration not stated)	0
O=C(NCCCn1ccnc1)Nc1ccc(Cl)cc1	122
CC1Cc2cc(/C(O)=C3/C(=O)C(=O)N(CCCN(C)C)C3c3ccncc3)ccc2O1 (configuration not stated)	0
CN(C)CCCN1C(=O)C(=O)/C(=C(/O)c2ccc3c(c2)OCCO3)C1c1ccccn1 (configuration not stated)	0
Cc1ccc(N2C(=O)Nc3ccc(Br)cc3C2(O)C(=O)NCCCN(C)C)cc1C (configuration not stated)	119.4
COC(=O)CSc1nnc(-c2ccco2)n1Cc1ccco1	0
O=C(OCCCCN1C(=O)c2ccccc2C1=O)c1n[nH]c2ccccc12	0
CCOc1ccc2nc(NCCCNS(=O)(=O)c3ccccc3)c(C#N)cc2c1	0
O=C(O)c1ccccc1NCN1C(=O)C2CC=C(Cl)CC2C1=O (configuration not stated)	0
Cc1cccc(NC(=O)c2cnc3n(c2=O)CCS3)c1	0
Cc1ccc(S(=O)(=O)c2cc3c(=O)n4ccccc4nc3n(CC3CCCO3)c2=N)cc1 (configuration not stated)	0
CN=C1SC(CC(=O)Nc2cccc(C(F)(F)F)c2)C(=O)N1C (configuration not stated)	135
COc1ccc(Cl)cc1C(=O)Nc1nnn(C)n1	0
CN=C1SC(CC(=O)Nc2sc(C)c(C)c2C(=O)OC)C(=O)N1C (configuration not stated)	0
O=C(C1Cc2ccccc2CN1S(=O)(=O)c1cccs1)N1CCCCC1 (configuration not stated)	0
O=c1oc2ccccc2cc1C1=Nn2c(nnc2-c2cccnc2)SC1	0
COc1ccccc1-n1c(SCC(=O)N2CCCCC2)nnc1-c1ccccc1O	0
O=C(c1cc2nc(-c3ccccc3)cc(-c3ccccc3)n2n1)N1CCN(C(=O)c2ccco2)CC1	0
Cc1oc2nc(SCC(=O)N3CCCCC3)nc(N)c2c1C	0
O=C(O)c1ccc2c(c1)C(c1ccccc1)OC2=O (configuration not stated)	78.3
Cc1ccc(C2CC(C(F)(F)F)n3nc(C(=O)NCc4ccco4)cc3N2)cc1 (configuration not stated)	0
CC(C)C12CN3CC(C(C)C)(CN(C1)C3c1ccccc1)C2O (configuration not stated)	0
Cc1cc(Cl)ccc1OC(C)C(=O)Nc1ccccc1N1CCOCC1 (configuration not stated)	0
SMILES	GBA activity up
CN1CCN(c2ccccc2NS(=O)(=O)c2ccc3c(c2)CCN3C(=O)C2CCC2)CC1	0
O=C(CSc1nccc2ccccc12)N1CCN(Cc2ccc3c(c2)OCO3)CC1	0
CC(=O)N1C(C(=O)O)CSC1c1cccc(C)c1 (configuration not stated)	122
CCOC(=O)C1CCCN(C(=O)c2cc3c(=O)n4cccc(C)c4nc3n2C)C1 (configuration not stated)	0
CC1CCN(C(=O)c2cc3ccccc3o2)CC1	0
C=CCNc1nc2c(c(=O)[nH]c(=O)n2C)n1CCCCC	0
COc1ccccc1CC(=O)NCC1CCCO1 (configuration not stated)	0
CCCNS(=O)(=O)c1ccc(C(=O)NCC2CCCO2)cc1 (configuration not stated)	0
Nc1nonc1-c1noc(CCCCCN2C(=O)c3ccccc3C2=O)n1	479
COc1ccc(NC(=O)CN2CCN(S(=O)(=O)c3ccc(C(C)C)cc3)CC2)cc1OC	66
Cc1c(Cl)cccc1N(CC(=O)N1CCCCCC1)S(C)(=O)=O	0
CCOC(=O)c1c(C)n(C)c2cc(Br)c(C(=O)OC)cc12	0
COCc1cc(C)nc(NC2CCCCC2)c1C#N	101
CCN1CCN(CCCNC(=O)C(NC(=O)C2CCC(C)CC2)C(C)C)CC1 (configuration not stated)	0
CC(=O)Nc1cccc(NC(=O)C2CCCN2C(=O)Nc2cccc(C)c2)c1 (configuration not stated)	0
Cc1[nH]nc2nc3c(c(OC(=O)c4ccccc4)c12)c(=O)n(C)c(=O)n3C	0
O=C(CCCCCC(=O)N(CCO)CCO)N(CCO)CCO	0
O=C(CN1CCC(NC(=O)c2cccc(F)c2)CC1)NCc1ccccc1F	0
S=c1[nH]nc(Cc2ccccc2)n1Cc1ccco1	101
Cc1ccc(C(=O)Nc2cccc(C(=O)O)c2)cc1S(=O)(=O)N1CCCCC1	0
COC(=O)c1ccc(CSc2ccc3nnc(-c4ccc(OC)c(OC)c4)n3n2)o1	0
COc1ccc(CNC(=O)CN(CC2CCCO2)C(=O)CNS(=O)(=O)c2ccc(C)cc2)cc1 (configuration not stated)	76
NC1=NC(c2ccc(Cl)cc2)n2c(nc3ccccc32)N1 (configuration not stated)	0
Cc1cc(C)cc(NC(=O)CN(C)S(=O)(=O)c2cccc3nsnc23)c1	0
